Screening results from PubChem BioAssay.
Pf growth 96h: P. falciparum growth inhibition at 96 hour, primary screen for plastid delayed-death inhibitors | P. falciparum luciferase reporter growth, 96 h | Potency, µM (highest dose often 28.7 µM), most hits filed as inhibitors | 320,000 compounds, 6.9% hits | AID 504834
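Two-generation exposure (96 h) targets delayed-death phenotype. Reporter parasites carrying integrated firefly luciferase, in red cells at 2% hematocrit and 0.05% parasitemia final, kept at 37 C, 5% CO2; luminescence loss indicates inhibition.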
Shiga toxin inh: Shiga toxin inhibition. Vero cells, Shiga toxin protein synthesis inhibition reporter. 290,000 compounds, 9.2% hits. AID 2315. inhibition, % at 38.7 µM; in the data active = inhibition mostly above about 28%, no sharp cut-off; inactive = mostly below about 43%
Pf growth 48h: inhibits P. falciparum growth in the first generation, 48 h; P. falciparum luciferase growth in erythrocytes, 48 h; Potency, µM (top dose mostly 28.7 µM), hits mostly inhibitors; 310,000 compounds, 5.9% hits; AID 504832
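Parasite viability was followed by luminescence of a genomically integrated firefly luciferase. Cultures held 0.1% parasitemia at 2% hematocrit (final), incubated under 5% CO2 at 37 C.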
HCMV antiviral: blocks human cytomegalovirus replication; HFF cells, HCMV-luciferase reporter, 72 h; hits give low values; activity change, negative = inhibition, % at 57.5 µM; 410,000 compounds, 4.5% hits; in the data active = activity change below about -60%; inconclusive = no clear call, values can overlap the other calls; inactive = above about -39%
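After 16 h attachment at 37C, HFF cells received test compound and HCMV-luciferase (1 PFU/cell); reporter luminescence read 72 h later, data normalized against buffer-only and known inhibitor Salinomycin.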
CHX counter: counter-screen hit for Shiga toxin inhibitors, cycloheximide; max response, %; cell reporter, cycloheximide protein synthesis inhibition counterscreen; 300,000 compounds, 12% hits; in the data active = max response mostly above about 13%, no sharp cut-off; inactive = mostly below about 14%; note: read at 38.3 µM for the half of the compounds with a filed dose
Each line names hits and unclear results; the compound was inactive in the other large screens. This is a sample that favours compounds with a hit; in the whole collection about 20% have one here. Unless noted, calls come from the whole dose curve; as a rule, active = well fitted inhibition curve with a large enough effect; inconclusive = small, poorly fitted or top-dose-only effect, or another doubt; inactive = no such curve, though single readings can be large or run the other way.

COC1=CC(=O)c2nc(Cl)ccc2C1=O	HCMV antiviral -101 (no result: Pf growth 96h, Shiga toxin inh, Pf growth 48h, CHX counter)
O=C1COCC(=O)N1CCc1c[nH]c2ccccc12	Pf growth 48h inconclusive
Cc1ccccc1OCCCCn1c(-c2ccc(Cl)cc2)nc2ccccc2c1=O	none (no result: Pf growth 96h, Shiga toxin inh, Pf growth 48h, CHX counter)
CCCCNc1nc(=S)n(-c2ccccc2)c(C)c1C(C)=O	HCMV antiviral -99
CC12CCC(=O)N1C(C(=O)Nc1ccccc1N1CCCCC1)CS2 (centres undefined)	Pf growth 96h inconclusive, Pf growth 48h 10µM (no result: Shiga toxin inh, CHX counter)
CCCCC1(COC(=O)CCC(=O)O)C(=O)N(c2ccccc2)N(c2ccccc2)C1=O	Pf growth 48h inconclusive (no result: Shiga toxin inh, CHX counter)
Cc1oc(-c2cccs2)nc1CN1CCN(CC(C)C)C(CCO)C1 (centres undefined)	Pf growth 96h 1.9µM
CSc1nnc(NC(=O)c2nc(S(=O)(=O)Cc3cccc(C)c3)ncc2Cl)s1	Pf growth 96h inconclusive, Shiga toxin inh 103.6, HCMV antiviral -102.6, CHX counter 62.4
O=C(CCCN1C(=O)/C(=C/c2ccccc2)SC1=S)Nc1ccccc1O	HCMV antiviral -100
CC(C)CCN(C(=O)Nc1ccc(Cl)cc1)C1CCN(C(C)C)CC1	Pf growth 96h inconclusive, Pf growth 48h 13.1µM
O=C(O)c1ccccc1Nc1ccc([N+](=O)[O-])cc1	Pf growth 96h inconclusive, HCMV antiviral inconclusive, CHX counter 27
O=C(CCN1C(=O)C2CC=CCC2C1=O)Nc1nc(-c2ccc(F)c(F)c2)cs1 (centres undefined)	Pf growth 96h inconclusive, Pf growth 48h inconclusive (no result: Shiga toxin inh, CHX counter)
O=C(NC(NC(=S)Nc1cccc(C(=O)O)c1)C(Cl)(Cl)Cl)OCc1ccccc1 (centres undefined)	Pf growth 96h inconclusive, HCMV antiviral inconclusive, CHX counter 18.6
CC(C)Cc1nnc(NC(=O)CSc2nc(-c3ccccc3)cc(=O)[nH]2)s1	none
Cc1nonc1C(=O)N/N=C/c1ccncc1	Pf growth 96h 8.3µM, Shiga toxin inh 51, CHX counter 29
COC(=O)c1cc(S(=O)(=O)N2CCC(c3ccccc3)C2)c[nH]1 (centres undefined)	none
COC(=O)C1(C)NC(=O)c2ccccc2N1 (centres undefined)	Pf growth 96h 13.1µM, CHX counter 15.5
CC(=O)N1CCN(c2ccc(S(=O)(=O)N3CCCCC3)cc2[N+](=O)[O-])CC1	none (no result: Pf growth 96h, Shiga toxin inh, Pf growth 48h, CHX counter)
COc1ccc(NC(=O)c2ccc(NC(=O)C(C)C)cc2)c([N+](=O)[O-])c1	none
Cc1cc(C)c2sc(NC(=O)C3=COCCO3)nc2c1	Shiga toxin inh 120.3, CHX counter 59.9
COc1ccc(CCOC(=O)c2cccc(NC(C)=O)c2)cc1	Shiga toxin inh 52, CHX counter 36
Cc1cc(C)c(NC(=O)C2CC(=O)N(C(C)C)C2)c(C)c1 (centres undefined)	Pf growth 96h inconclusive
Cc1ccc(NC(=O)CCn2c(=O)c3cccn3c3ccccc32)cc1Cl	none (no result: Pf growth 96h, Shiga toxin inh, Pf growth 48h, CHX counter)
CCc1ccc(S(=O)(=O)c2c(C(=O)c3ccc(C)c(C)c3)cnc3ccccc23)cc1	none (no result: Pf growth 96h, Shiga toxin inh, Pf growth 48h, CHX counter)
O=C(CCC(=O)Nc1cccnc1)Nc1cccnc1	none (no result: Pf growth 96h, Shiga toxin inh, Pf growth 48h, CHX counter)
CCOc1ccc(N(C)S(=O)(=O)c2cc(-c3cc(C)no3)ccc2CC)cc1	Pf growth 48h 12µM, HCMV antiviral -90
CCOC(=O)c1cc(-c2ccc(C)cc2)n(CCC(=O)Nc2ccc(OC)c(OC)c2)c1C	none (no result: Pf growth 96h, Shiga toxin inh, Pf growth 48h, CHX counter)
COc1cc(SC#N)ccc1N=Cc1c(C)[nH]n(-c2ccc(Cl)cc2)c1=O	Pf growth 96h 2.08µM, Pf growth 48h 2.08µM
Cc1ccc(CNC(=O)CN2C(=O)COc3ccccc32)cc1	none (no result: Pf growth 96h, Shiga toxin inh, Pf growth 48h, CHX counter)
O=[N+]([O-])c1cccc(CNc2ccc3c(c2)CCC3)c1	Shiga toxin inh active, HCMV antiviral inconclusive
CCOC(=O)c1c(C)[nH]c(O)c1C=Nc1ccc(Cl)cc1	none
C/C(=N\Nc1cccc(C(=O)O)c1)c1ccc(Cl)s1	Shiga toxin inh 121, CHX counter 68
COc1ccc(OC)c(CN2CCN(C(=O)COc3cccc(C)c3)CC2)c1	none
O=C(N/N=C/c1ccc([N+](=O)[O-])o1)C1CC1	Pf growth 96h 4.15µM
CC(C)(C)c1cc(OC(=O)c2ccccc2F)ccc1O	Shiga toxin inh 33, HCMV antiviral inconclusive
Cc1ccc(-c2nnc(CSc3nc(C)nc4sc(C)c(C)c34)o2)cc1	Pf growth 96h inconclusive (no result: HCMV antiviral)
COc1cc(/C=C(/C#N)c2ccc(C)cc2)ccc1Oc1ccc([N+](=O)[O-])cn1	Pf growth 48h inconclusive
COc1cc(C(=O)NCCC(=O)N2CCC3(CC2)NCCc2[nH]cnc23)cc(OC)c1OC	none
N=c1n(CCN2CCCC2)c2ccccc2n1CC(O)c1ccc(Cl)c(Cl)c1 (centres undefined)	Pf growth 48h inconclusive, HCMV antiviral -99
Oc1ccc(Cl)cc1C1=Nc2ccccc2N=C(c2ccccc2)C1	none (no result: Pf growth 96h, Shiga toxin inh, Pf growth 48h, CHX counter)
CCCC(=O)Nc1ccc(NC(=O)c2ccccc2F)cn1	CHX counter 16.1
Fc1ccc(F)c(CNc2ncnc3cc(Cl)ccc23)c1	Pf growth 96h inconclusive, Pf growth 48h inconclusive
CC(=O)C(Sc1ccc2nnc(-c3ccc(C)cc3)n2n1)C(C)=O	Pf growth 96h inconclusive, Pf growth 48h inconclusive
COC(=O)C(Cc1ccc(O)cc1)NC(=O)C1CCN(S(=O)(=O)c2ccc(C)cc2)CC1 (centres undefined)	none
Nc1c(-c2ccccc2)cnn1-c1ccc(C(=O)O)cc1	Shiga toxin inh 88, CHX counter 48 (no result: Pf growth 48h)
COc1cccc(/C=C/C(=O)Nc2cccc(C(C)=O)c2)c1OC	Shiga toxin inh 74.6, CHX counter 48.5
COC(C[C@@H](O)CC(=O)[C@H](C)OCc1ccccc1)OC	none
CCN(CC)S(=O)(=O)c1cc(C(=O)Nc2cccnc2Cl)ccc1Cl	none
C=CC[n+]1c(-c2ccc(Cl)cc2Cl)csc1Nc1ccc(NC(C)=O)cc1	Pf growth 48h inconclusive, HCMV antiviral -94
CCOc1ccccc1N(C)C(=O)c1sc2nc3n(c(=O)c2c1C)CCCC3	none (no result: Pf growth 96h, Shiga toxin inh, Pf growth 48h, CHX counter)
Cc1ccc2c(c1)cc1c(=O)[nH]ncn12	Shiga toxin inh 87.8
Cc1nn(C)cc1C1C2=C(CC(C)(C)CC2=O)OC2=C1C(=O)CC(C)(C)C2	none
Cc1c(N(C)S(=O)(=O)c2cccc(C(=O)NC(C)C)c2)c(=O)n(-c2ccccc2)n1C	Pf growth 96h 12µM
CCc1ccc2c(c1)C(c1ccc([N+](=O)[O-])cc1)=NNC(c1ccc(Br)cc1)=N2	Pf growth 48h 9.28µM
Cn1c(C(=O)N2CCN(Cc3ccc4c(c3)OCO4)CC2)cc2c(=O)n(C)c3ccccc3c21	Pf growth 96h 1.9µM (no result: Pf growth 48h)
CN1CCC(N(C)S(=O)(=O)c2ccc(NC(=O)COc3cccc(C(F)(F)F)c3)cc2)CC1	Pf growth 96h 13.1µM, Pf growth 48h inconclusive (no result: Shiga toxin inh, CHX counter)
Nc1c(-c2ccc(Cl)cc2)cnn1-c1cc(C(F)(F)F)cc(C(F)(F)F)c1	none
CCOC(=O)N1CCc2c(sc(NCc3cc(OC)ccc3OC)c2C(=O)Nc2cc(OC)ccc2OC)C1	none (no result: Pf growth 96h, Shiga toxin inh, Pf growth 48h, CHX counter)
